Data on five compounds can be found in PubChem BioAssay (NCATS).

The test deals with Phospholipid hydroperoxide glutathione peroxidase GPX4 (Homo sapiens) (UniProt P36969). As to the kind of experiment: Primary qHTS Assay for Inhibitors of Recombinant Selenoprotein Glutathione Peroxidase 4 (GPX4) (AID 1845192). Also: nearly all actives have a fitted effect of over 65% in size. Summed up:
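qHTS, GR-coupled: GPX4 200 nM + cpd 30 min RT → GSH 1 mM, NADPH 0.5 mM, GR 100 nM → CHP 0.5 mM start; fluor 340/450 at t0 and t15 min; no-enzyme wells as control.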
A general note: qHTS replaces the single test concentration by a dilution series.

Inconclusive results are not listed. Where a call stands in place of a potency, no number is given. Active and inactive are the calls of the source. Calls follow the shape of the dose curve; as a rule, active = well fitted inhibition curve with a large enough effect; inconclusive = small, poorly fitted or top-dose-only effect; inactive = flat fitted curve, though single readings scatter.

Sequence of Phospholipid hydroperoxide glutathione peroxidase GPX4 (Homo sapiens) (P36969 whole entry, looked up): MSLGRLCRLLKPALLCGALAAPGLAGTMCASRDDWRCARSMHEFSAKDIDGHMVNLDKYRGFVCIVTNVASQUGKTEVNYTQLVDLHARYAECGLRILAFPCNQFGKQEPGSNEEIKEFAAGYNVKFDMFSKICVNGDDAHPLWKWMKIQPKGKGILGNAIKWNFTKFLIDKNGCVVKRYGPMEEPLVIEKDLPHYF

Take `Oc1c(I)cc(I)c2cccnc12`: the Potency entry is “inactive”. To `CC(=O)[C@H]1CC[C@H]2[C@@H]3C[C@H](C)C4=CC(=O)CC[C@]4(C)[C@H]3[C@@H](O)C[C@]12C` belongs “inactive”.

In the case of `CC(C)N=C(N)/N=C(\N)Nc1ccc(Cl)cc1`, the Potency result was “inactive”. With `CC1(C)O[C@@H]2[C@@H](CO[C@@]3(COS(N)(=O)=O)OC(C)(C)O[C@@H]23)O1`, the Potency result was “inactive”.

Consider `COc1cccc2c1C(=O)c1c(O)c3c(c(O)c1C2=O)C[C@@](O)(C(=O)CO)C[C@@H]3O[C@H]1C[C@H](N)[C@H](O)[C@H](C)O1`, for which the Potency entry was “inactive”.
